High-throughput results (PubChem BioAssay)
hgDAF12 agonist: agonists of H. glycines DAF-12 nuclear receptor; HEK293 GAL4-hgDAF12 UAS-luciferase reporter, agonist luminescence; normalized to butyrate control; activation, % at 6.8 µM; actives 1.8% (n = 370,000); AID 687014;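 active = activation above a cutoff set at the mean of all screened compounds plus 3 SD, cut at about 10% in these data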;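 note: 0% = DMSO wells and 100% = sodium butyrate wells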
ssDAF12 agonist: activates DAF-12 receptor from parasite S. stercoralis | HEK293 ssDAF-12/GRIP1 lit1-tk-luc reporter, luminescence; % of 3 µM dafachronic acid response | activation, % at 6.8 µM | actives 1% (n = 370,000) | AID 652126;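 active = activation above the mean over all tested compounds plus 3 SD, cut at about 0.9% in these data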;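 note: 0% = DMSO-only wells and 100% = 3 µM delta7-dafachronic acid wells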
SMARCA2 activ: increases SMARCA2 function in MMTV reporter cells. MG213 cells, MMTV-luciferase reporter, dexamethasone, overnight. activation, % at 9.1 µM. actives 1% (n = 370,000). AID 652017; in the data active = activation above about 7.8%;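 note: 0% = vehicle wells and 100% = reference activator wells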
DAX1 inh-1: NR0B1 (DAX1) inhibition | P51843 | HEK293 Gal4-DAX1 luciferase reporter, luminescence | inhibition, % at 6.75 µM | actives 0.99% (n = 340,000);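 active = inhibition above the mean over all tested compounds plus 3 SD, cut at about 4.2% in these data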;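 note: 0% = DAX1-transfected cells with DMSO and 100% = empty-vector control cells with DMSO; inhibition shows as a rise in luminescence from relieved DAX1 repression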
Target sequence (P51843 207-470 limits assumed): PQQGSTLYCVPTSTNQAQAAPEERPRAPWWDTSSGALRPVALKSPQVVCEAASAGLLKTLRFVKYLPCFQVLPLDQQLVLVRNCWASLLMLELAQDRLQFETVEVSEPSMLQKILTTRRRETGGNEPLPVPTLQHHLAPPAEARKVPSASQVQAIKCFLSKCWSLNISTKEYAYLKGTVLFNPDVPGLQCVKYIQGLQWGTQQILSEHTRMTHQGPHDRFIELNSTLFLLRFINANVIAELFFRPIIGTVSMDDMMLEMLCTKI
DAX1 inh-2: DAX1 (NR0B1) inhibition, primary screen; inhibition, % at 6.8 µM; AID 652010; actives 1.1% (n = 370,000); HEK293T StAR-luciferase reporter, SF-1/DAX-1 repression relief;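 active = inhibition above the mean over all tested compounds plus 3 SD, cut at about 3.6% in these data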;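 note: 0% = DAX-1 cells with DMSO and 100% = cells lacking DAX-1 with DMSO; higher inhibition means more luminescence from relief of DAX-1 repression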
hcDAF-12 act: H. contortus DAF-12 activation, primary screen; HEK293 hcDAF-12 lit1-tk-luc reporter, luminescence; 0% DMSO, 100% Δ7-dafachronic acid; activation, % at 6.8 µM; actives 1.4% (n = 370,000);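 active = activation above the mean of all tested compounds plus 3 SD, cut at about 5.5% in these data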;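 note: 100% = response to 3 µM Δ7-dafachronic acid high control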
SMARCA2 act conf: SMARCA2 activation, confirmation screen; shares compounds with SMARCA2 activ; MG213 cells, MMTV-luciferase with dexamethasone, luminescence, overnight; MG213 cells expressing E1A, Rb sequestered; DMSO wells 0%, reference activator 100%; activation, % at 9.1 µM; actives 30% (n = 3,500); AID 652260;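 active = activation above its plate's cutoff, the mean activation of tested wells plus 3 SD, cut at about 7.9% in these data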
GAL4-VP16 Luc: activates GAL4-VP16 luciferase, flagging SMARCA2 activator hits. shares compounds with SMARCA2 activ. HEK293 GAL4-VP16 pG5luc reporter, luciferase luminescence; scaled: DMSO wells 0%, SAHA wells 100%. activation, % at 9.1 µM. actives 41% (n = 3,500). AID 686939;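 active = activation above the solvent-only control well mean plus 3 SD, averaged across control plates, cut at about 5.2% in these data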
* = called active by the depositor; . = not tested or not shown. An excerpt weighted towards active compounds, which were near 4.8% of everything screened.

SMILES | hgDAF12 agonist | ssDAF12 agonist | SMARCA2 activ | DAX1 inh-1 | DAX1 inh-2 | hcDAF-12 act | SMARCA2 act conf | GAL4-VP16 Luc
COc1cc(C(=O)N2CC(=O)Nc3ccccc32)cc(OC)c1OC | 4 | -1 | 9.2* | 2 | 0 | -1 | 0 | 0
O=C(Nc1nc2ncccn2c1-c1ccccc1)C1CC1 | -1 | -1 | -1 | . | 0 | 3 | . | .
CC(=O)Nc1cccc(-c2cc3c(c4c2ccn4C)C2CCC3O2)c1 (configuration not stated) | -1 | -2 | -2 | . | -1 | 2 | . | .
CCOC(=O)c1cc(C(=O)NCc2ccc(Cl)cc2Cl)nn1C | 2 | -2 | -3 | 2 | 0 | -1 | . | .
O=C(OC12CCCN(C1)/C(=C/c1cccc(Cl)c1)C2)c1ccc(Cl)cc1 (configuration not stated) | -3 | -1 | -4 | . | 1 | 2 | . | .
c1ccc(-n2ncc3c(NCCN4CCOCC4)ncnc32)cc1 | 6 | 0 | 5 | 3 | 1 | 3 | . | .
COC(=O)N1CCC[C@H]1c1cccc2[nH]cc(C)c12 | 1 | -1 | 3 | . | 0 | -2 | . | .
CCOC(=O)C1CN(S(=O)(=O)c2ccccc2)c2cc(S(=O)(=O)CC)ccc2O1 (configuration not stated) | 2 | -1 | -1 | 0 | 0 | -2 | . | .
CCc1cc2c(nc1CC)CCCN2S(=O)(=O)c1ccc(C#N)cc1 | 0 | -2 | 6 | . | -2 | -2 | . | .
CCOC(=O)c1sc(N/N=C/c2ccccc2)nc1C | 7 | 1.2* | 8.7* | 2 | 3 | 4 | 21* | 13*
O=C(CSc1ccc2nnc(CCNC(=O)c3ccc(F)cc3)n2n1)NCc1ccco1 | -1 | -1 | -3 | 1 | 1 | -3 | . | .
O[C@@H](Cc1ccccc1)[C@@H](/C=C/c1ccccc1)N(Cc1ccccc1)Cc1ccccc1 | 3 | 0 | -1 | . | 1 | 0 | . | .
O=C(N/C=C\c1ccccc1)NCc1ccc(Cl)cc1 | 0 | -1 | -1 | 1 | 0 | -2 | . | .
CC(=O)OCc1ccccc1Sc1ccccc1C(=O)NCc1ccccc1 | 5 | -1 | 10* | 2 | 2 | 1 | 1 | 0
O=C(NCCc1ccc(F)cc1)c1cc2ccccn2n1 | 7 | -1 | 16* | . | 2 | -1 | 4 | 7.3*
O=C(c1ccc(Br)cn1)N1CCC(Oc2cccnc2)CC1 | 0 | -2 | 3 | . | 1 | -2 | . | .
Nn1c(SCc2ccccc2)nc2ccccc21 | 12* | 0 | 12* | 1 | 1 | 2 | 8.8* | 14*
COc1cc(/C=C2/SC(=Nc3ccc(O)cc3)NC2=O)cc(OC)c1O | -2 | -2 | 8.9* | 0 | -2 | -2 | 4 | 1
c1ccc2c(c1)COc1c3ncccc3nn1-2 | 13* | 0 | 13* | 1 | 2 | 2 | 8.2* | 8.4*
CC(C)CNS(=O)(=O)/C=C/c1ccccc1CCNC(=O)OC(C)(C)C | 0 | -1 | -3 | . | -2 | -3 | . | .
COc1ccc(-c2nc(CCl)cs2)cc1OC | 0 | -1 | 2 | 0 | 2 | 0 | . | .
Cc1cc(C)cc(N(CC(=O)NC2CCC(C)CC2)S(=O)(=O)c2ccc(C(C)(C)C)cc2)c1 (configuration not stated) | 8 | 0 | 4 | . | 1 | 1 | . | .
Cc1ccc(-c2cc3ccccc3nc2N2CCCC2)cc1 | 3 | 0 | 3 | 0 | 1 | 5 | . | .
COc1ccc(N=Nc2[nH]c3ccc(C)cc3c2O)cc1 | 2 | 0 | 0 | 0 | 0 | 4 | . | .
CCC(C)(C(=O)NC1CCCCC1)N(Cc1ccco1)C(=O)CC1NC(=O)NC1=O (configuration not stated) | -1 | -1 | 8.4* | -1 | 0 | 1 | -3 | 0
SMILES | hgDAF12 agonist | ssDAF12 agonist | SMARCA2 activ | DAX1 inh-1 | DAX1 inh-2 | hcDAF-12 act | SMARCA2 act conf | GAL4-VP16 Luc
COc1ccc(-c2cnc3c(NC=O)cc(-c4ccccc4)cn23)cc1OC | 0 | -1 | 14* | . | -2 | -1 | 10* | 6.1*
Fc1ccc(CSc2nnc(-c3cccs3)o2)cc1 | 4 | -2 | 0 | 1 | 0 | 2 | . | .
COc1ccc(C(=O)OCCc2ccc(O)cc2)cc1 | 12* | 0 | 9.2* | 2 | 1 | 3 | 8.6* | 12*
O=C(c1cc(-c2ccccc2O)on1)N1CCOCC1 | 9 | -1 | 3 | 3 | 1 | 0 | . | .
OCc1ccccc1OCc1ccccc1 | 3 | -1 | -3 | . | 1 | 4 | . | .
O=Cc1ccc(OCc2ccc3ccccc3c2)cc1 | 12* | 0 | 8.2* | 0 | 1 | 3 | 5 | 6.1*
NC(=O)CC1C(=O)N(c2ccccc2)C(=S)N1NC(=O)c1ccccc1 (configuration not stated) | 6 | 0 | 8.0* | 0 | 1 | 3 | 7 | 2
O=C1c2cccc(NCCCNCCO)c2C(=O)c2cccc(NCCCNCCO)c21 | 5 | 1.0* | 28* | 0 | -2 | 4 | -13 | 1
CC1CCC(NC(=O)C(C)N2C(=O)C3CCCCC3C2=O)CC1 (configuration not stated) | 2 | -1 | 9.3* | 1 | 0 | 2 | 2 | 2
O=C(Nc1nccs1)c1cccc(N2C(=O)C3C4C=CC(C4)C3C2=O)c1 (configuration not stated) | 0 | -1 | -3 | -1 | 0 | -1 | . | .
CC(C)c1ccc2[nH]c3nc(SCC(=O)N4CCOCC4)nnc3c2c1 | 0 | -1 | 9.7* | 1 | -1 | 0 | 4 | 5.8*
COc1cc(OC)c2c(c1)O/C(=C\c1ccccc1)C2=O | 9 | 0 | 11* | . | 0 | 1 | 7 | 9.4*
Cc1ccc2nc(NCCc3ccc(Cl)cc3)c3nncn3c2c1 | 0 | -1 | 0 | 1 | 0 | 0 | . | .
O=[N+]([O-])c1ccc2nc(-c3ccc(Cl)cc3)n(OCc3ccccc3)c2c1 | 9 | 0 | 11* | 2 | 3 | 2 | 7 | 11*
